Test results taken from the supplement of paper PMC9262897, “Low-cost anti-mycobacterial drug discovery using engineered E. coli” (Nature Communications, 2022).
Structures can show the parent of a compound that is named as a salt. ± gives the standard deviation of the averaged measurements.

Columns and labels:
Experiment in all cases: growth (OD600 after 10 h); higher = more growth (less inhibition)
[1] = tested on: E. coli TESEC Alr+ wild-type control; details: compound 0.1 mM; raw OD600 reference: median of DMSO wells 0.241, cell-free background 0.041
Procedure: (§1)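 TESEC Mtb Alr E. coli, or the Alr+ wild-type control, in 384-well plates with Prestwick library compounds at 0.1 mM and 1% DMSO, across arabinose induction levels of 1E3 to 1E7 nM. Growth is read as OD600 after 10 h at 37 °C in triplicate biological replicates.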

[2] = tested on: E. coli TESEC Mtb Alr; details: compound 0.1 mM
Procedure: as §1

[3] = tested on: E. coli TESEC Mtb Asd; details: compound 0.1 mM
Procedure: (§2)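 TESEC E. coli strains in which the native enzyme is deleted and replaced by arabinose-inducible Mtb Asd, DapB, CysH or TrpD, each grown in its selective medium. Strains were screened against the Prestwick library at 0.1 mM and 1% DMSO in 384-well format at low and high arabinose induction. Growth is read as OD600 after 10 h in triplicate.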

[4] = tested on: E. coli TESEC Mtb DapB; details: compound 0.1 mM
Procedure: as §2

[5] = tested on: E. coli TESEC Alr+ wild-type control; details: compound 0.1 mM; raw OD600 reference: median of DMSO wells 0.49, cell-free background 0.052
Procedure: (§3)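 TESEC Mtb Alr E. coli (ΔaraC ΔtolC ΔentC Δalr ΔdadX, arabinose-inducible Mtb Alr) or the Alr+ wild-type control strain, grown in defined M9-fructose medium without D-alanine in 96-well plates with Prestwick library compounds at 0.1 mM and 1% DMSO. Low Alr induction is 0.1 µM arabinose and high induction is 10 mM arabinose.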

[6] = tested on: E. coli TESEC Mtb Alr; details: compound 0.1 mM; remark: listed apart in the source
Procedure: as §3

[7] = arabinose 1000 nM, raw OD600 reference: median of DMSO wells 0.294, cell-free background 0.041
[8] = arabinose 10000 nM, raw OD600 reference: median of DMSO wells 0.264, cell-free background 0.041
[9] = arabinose 100000 nM, raw OD600 reference: median of DMSO wells 0.201, cell-free background 0.041
[10] = arabinose 1000000 nM, raw OD600 reference: median of DMSO wells 0.193, cell-free background 0.041
[11] = arabinose 10000000 nM, raw OD600 reference: median of DMSO wells 0.146, cell-free background 0.041
[12] = arabinose induction (level): High, raw OD600 reference: median of DMSO wells 0.331, cell-free background 0.041
[13] = arabinose induction (level): Low, raw OD600 reference: median of DMSO wells 0.417, cell-free background 0.041
[14] = arabinose induction (level): High, raw OD600 reference: median of DMSO wells […], cell-free background 0.041
[15] = arabinose induction (level): Low, raw OD600 reference: median of DMSO wells 0.227, cell-free background 0.041
[16] = arabinose 100 nM, raw OD600 reference: median of DMSO wells 0.413, cell-free background 0.052
[17] = arabinose 10000000 nM, raw OD600 reference: median of DMSO wells […], cell-free background 0.052

| SMILES | growth [1] | growth [2, 7] | growth [2, 8] | growth [2, 9] | growth [2, 10] | growth [2, 11] | growth [3, 12] | growth [3, 13] | growth [4, 14] | growth [4, 15] | growth [5] | growth [6, 16] | growth [6, 17] |
| --- | --- | --- | --- | --- | --- | --- | --- | --- | --- | --- | --- | --- | --- |
| O=C(Nc1ccccc1)OCC(CN1CCCCC1)OC(=O)Nc1ccccc1 (configuration not stated) [Diperodon hydrochloride] | 0.193 ± 0.0045 | 0.249 ± 0.0066 | 0.259 ± 0.0044 | 0.231 ± 0.037 | 0.0876 ± 0.0038 | 0.154 ± 0.0081 | 0.235 ± 0.019 | 0.345 ± 0.065 | 0.2 ± 0.0073 | 0.223 ± 0.038 | 0.405 ± 0.02 | 0.426 ± 0.0081 | 0.243 ± 0.028 |
| CC(C)(C)NCC(O)COc1cccc2c1CC(O)C(O)C2 (configuration not stated) [Nadolol] | 0.254 ± 0.016 | 0.303 ± 0.014 | 0.267 ± 0.0029 | 0.192 ± 0.025 | 0.2 ± 0.0078 | 0.137 ± 0.0026 | 0.336 ± 0.067 | 0.442 ± 0.0083 | 0.201 ± 0.02 | 0.259 ± 0.018 | 0.493 ± 0.12 | 0.408 ± 0.011 | 0.384 ± 0.015 |
| Cc1ccc2c(c1)c1c3n2CCNC3CCC1 (configuration not stated) [Pirlindole mesylate] | 0.215 ± 0.0049 | 0.252 ± 0.0064 | 0.262 ± 0.0058 | 0.182 ± 0.022 | 0.148 ± 0.003 | 0.165 ± 0.011 | 0.177 ± 0.0082 | 0.259 ± 0.028 | 0.18 ± 0.0019 | 0.201 ± 0.024 | 0.485 ± 0.052 | 0.397 ± 0.0065 | 0.351 ± 0.011 |
| CCOC(=O)[C@H](CCc1ccccc1)N[C@@H](C)C(=O)N1[C@H](C(=O)O)C[C@@H]2CCC[C@@H]21 [Ramipril] | 0.22 ± 0.014 | 0.292 ± 0.004 | 0.288 ± 0.01 | 0.19 ± 0.011 | 0.217 ± 0.004 | 0.14 ± 0.0088 | 0.253 ± 0.065 | 0.365 ± 0.092 | 0.188 ± 0.013 | 0.229 ± 0.0092 | 0.586 ± 0.011 | 0.42 ± 0.0058 | 0.295 ± 0.022 |
| C[C@H](CCC(=O)O)[C@H]1CC[C@H]2[C@@H]3CC[C@@H]4C[C@H](O)CC[C@]4(C)[C@H]3CC[C@]12C [Lithocholic acid] | 0.255 ± 0.011 | 0.312 ± 0.011 | 0.266 ± 0.0075 | 0.207 ± 0.012 | 0.169 ± 0.0078 | 0.173 ± 0.0071 | 0.462 ± 0.008 | 0.404 ± 0.022 | 0.214 ± 0.011 | 0.229 ± 0.021 | 0.386 ± 0.047 | 0.325 ± 0.037 | 0.3 ± 0.017 |
| C=CCc1ccccc1OCC(O)CNC(C)C (configuration not stated) [Alprenolol hydrochloride] | 0.217 ± 0.0068 | 0.267 ± 0.013 | 0.259 ± 0.013 | 0.199 ± 0.023 | 0.156 ± 0.0022 | 0.145 ± 0.0043 | 0.322 ± 0.074 | 0.419 ± 0.027 | 0.183 ± 0.011 | 0.284 ± 0.059 | 0.446 ± 0.015 | 0.405 ± 0.013 | 0.363 ± 0.013 |
| Cc1cc(CC(=O)O)n(C)c1C(=O)c1ccc(Cl)cc1 [Zomepirac sodium salt] | 0.22 ± 0.0032 | 0.261 ± 0.022 | 0.239 ± 0.0082 | 0.16 ± 0.0043 | 0.1938 ± 0.0017 | 0.121 ± 0.0027 | 0.473 ± 0.13 | 0.295 ± 0.069 | 0.187 ± 0.0096 | 0.247 ± 0.038 | 0.476 ± 0.083 | 0.392 ± 0.014 | 0.3428 ± 0.0013 |
| Cc1c(Nc2ncccc2C(=O)O)cccc1C(F)(F)F [Flunixin meglumine] | 0.146 ± 0.0033 | 0.084 ± 0.007 | 0.0857 ± 0.0019 | 0.163 ± 0.005 | 0.082 ± 0.0026 | 0.127 ± 0.0028 | 0.157 ± 0.0086 | 0.125 ± 0.0096 | 0.178 ± 0.0075 | 0.187 ± 0.01 | 0.373 ± 0.034 | 0.277 ± 0.026 | 0.146 ± 0.021 |
| NCCCC(O)(P(=O)(O)O)P(=O)(O)O [Alendronate sodium] | 0.259 ± 0.0047 | 0.305 ± 0.013 | 0.265 ± 0.007 | 0.24 ± 0.033 | 0.178 ± 0.0032 | 0.162 ± 0.0058 | 0.343 ± 0.043 | 0.414 ± 0.04 | 0.214 ± 0.022 | 0.227 ± 0.019 | 0.514 ± 0.051 | 0.422 ± 0.012 | 0.204 ± 0.023 |
| COc1cc2nc(N3CCN(C(=O)C4COc5ccccc5O4)CC3)nc(N)c2cc1OC (configuration not stated) [Doxazosin mesylate] | 0.054 ± 0.0033 | 0.047 ± 0.002 | 0.0476 ± 0.00044 | 0.0463 ± 0.0012 | 0.04047 ± 5.8e-05 | 0.0449 ± 0.0026 | 0.092 ± 0.023 | 0.0521 ± 0.004 | 0.194 ± 0.015 | 0.208 ± 0.038 | 0.0495 ± 0.0017 | 0.277 ± 0.2 | 0.0514 ± 0.0015 |
| CCCCNc1cc(C(=O)O)cc(S(N)(=O)=O)c1Oc1ccccc1 [Bumetanide] | 0.234 ± 0.0058 | 0.261 ± 0.021 | 0.251 ± 0.0081 | 0.167 ± 0.018 | 0.159 ± 0.0062 | 0.138 ± 0.0095 | 0.226 ± 0.01 | 0.449 ± 0.062 | 0.209 ± 0.027 | 0.215 ± 0.038 | 0.492 ± 0.048 | 0.426 ± 0.0046 | 0.333 ± 0.02 |
| Cc1cnc(NC(=O)C2=C(O)c3ccccc3S(=O)(=O)N2C)s1 [Meloxicam] | 0.148 ± 0.0039 | 0.186 ± 0.0048 | 0.238 ± 0.012 | 0.208 ± 0.039 | 0.117 ± 0.0022 | 0.149 ± 0.0054 | 0.245 ± 0.035 | 0.296 ± 0.1 | 0.201 ± 0.021 | 0.195 ± 0.0074 | 0.461 ± 0.023 | 0.33 ± 0.04 | 0.221 ± 0.016 |
| C1N2CN3CN1CN(C2)C3 [Methenamine] | 0.245 ± 0.011 | 0.287 ± 0.0055 | 0.275 ± 0.0029 | 0.198 ± 0.025 | 0.226 ± 0.0064 | 0.14 ± 0.0044 | 0.345 ± 0.048 | 0.33 ± 0.051 | 0.204 ± 0.0098 | 0.218 ± 0.035 | 0.59 ± 0.14 | 0.41 ± 0.01 | 0.376 ± 0.0071 |
| O=C(O)CNC(=O)C(CS)Cc1ccccc1 (configuration not stated) [Thiorphan] | 0.26 ± 0.0069 | 0.305 ± 0.013 | 0.2568 ± 0.0017 | 0.252 ± 0.037 | 0.172 ± 0.003 | 0.167 ± 0.0089 | 0.3 ± 0.069 | 0.382 ± 0.034 | 0.202 ± 0.019 | 0.236 ± 0.019 | 0.475 ± 0.036 | 0.409 ± 0.0074 | 0.348 ± 0.021 |
